Data: PubChem BioAssay (NCI)
Compounds without any hit were thinned out: in the full panel of roughly 83,000, 20% have a hit.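 Values shown are percent growth following 48 h exposure of cells in 96-well plates to a single concentration of compound; below 10 was considered active.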 Activity calls are given as the source filed them.

Legend:
Assay in all cases: NCI-60 one-dose screen, 48 h (100 = growth as untreated, 0 = no growth, -100 = all killed)
Settings in all cases: 10 µM
DU-145 prostate = tested on: DU-145 prostate
K-562 leukemia = tested on: K-562 leukemia
MALME-3M melanoma = tested on: MALME-3M melanoma
MDA-MB-231 breast = tested on: MDA-MB-231 breast
SF-268 CNS = tested on: SF-268 CNS
SF-295 CNS = tested on: SF-295 CNS
SF-539 CNS = tested on: SF-539 CNS
UACC-257 melanoma = tested on: UACC-257 melanoma
M14 melanoma = tested on: M14 melanoma
HCT-15 colon = tested on: HCT-15 colon
HT29 colon = tested on: HT29 colon
SNB-75 CNS = tested on: SNB-75 CNS
SNB-19 CNS = tested on: SNB-19 CNS
U251 CNS = tested on: U251 CNS
PC-3 prostate = tested on: PC-3 prostate
SK-MEL-5 melanoma = tested on: SK-MEL-5 melanoma
UACC-62 melanoma = tested on: UACC-62 melanoma
LOX IMVI melanoma = tested on: LOX IMVI melanoma
SK-MEL-28 melanoma = tested on: SK-MEL-28 melanoma

Measured: growth

COc1ccc(C(=O)/C=C/c2cc(C(F)(F)F)cc(C(F)(F)F)c2)cc1S(N)(=O)=O
inactive: SNB-75 CNS 12%
active: DU-145 prostate -41.4% | K-562 leukemia 8.85% | MALME-3M melanoma -94.7% | MDA-MB-231 breast -77.8% | SF-268 CNS 6.18% | SF-295 CNS -86% | SF-539 CNS -98.4% | UACC-257 melanoma -55.5% | M14 melanoma -75.8% | HCT-15 colon -58.6% | HT29 colon -59.9% | SNB-19 CNS -100% | U251 CNS -68.1% | PC-3 prostate -14.4% | SK-MEL-5 melanoma -98.4% | UACC-62 melanoma -73.4% | LOX IMVI melanoma -100% | SK-MEL-28 melanoma -98.2%

O=C1Nc2ccc(Cl)cc2/C1=C/c1ccc(OCc2ccccn2)cc1
inactive: DU-145 prostate 87.8% | K-562 leukemia 51% | MALME-3M melanoma 38.5% | MDA-MB-231 breast 21.7% | SF-268 CNS 79.3% | SF-295 CNS 84.5% | SF-539 CNS 73.5% | UACC-257 melanoma 118% | M14 melanoma 89.9% | HCT-15 colon 35.7% | HT29 colon 67.5% | SNB-75 CNS 113% | SNB-19 CNS 50.7% | U251 CNS 23.7% | PC-3 prostate 62.1% | SK-MEL-5 melanoma 89.5% | UACC-62 melanoma 66.7% | LOX IMVI melanoma 56.5% | SK-MEL-28 melanoma 100%

COc1ccc(NC(=O)Cn2c(/C=C/c3ccc(N(C)C)cc3)nc3ccccc3c2=O)cc1
active: DU-145 prostate 6.75% | MALME-3M melanoma 7.28% | SF-539 CNS -60.2%
inactive: K-562 leukemia 58.8% | MDA-MB-231 breast 18.8% | SF-268 CNS 73% | SF-295 CNS 49.5% | UACC-257 melanoma 67.7% | M14 melanoma 81% | HCT-15 colon 57% | HT29 colon 44.7% | SNB-75 CNS 84.1% | SNB-19 CNS 70.7% | U251 CNS 23% | PC-3 prostate 64.5% | SK-MEL-5 melanoma 30.7% | UACC-62 melanoma 40.9% | LOX IMVI melanoma 13.8% | SK-MEL-28 melanoma 45.6%

COc1cc(/C=C/C(=O)c2ccc(NC(=O)CN3C(=O)NC(C)(c4ccccc4)C3=O)cc2)cc(OC)c1OC (stereo unspecified)
inactive: DU-145 prostate 12.4% | K-562 leukemia 16% | MALME-3M melanoma 69.5% | MDA-MB-231 breast 26.5% | SF-268 CNS 23% | SF-295 CNS 46.7% | UACC-257 melanoma 52.6% | M14 melanoma 46.8% | HCT-15 colon 11.8% | SNB-75 CNS 83.8% | SNB-19 CNS 42.6% | PC-3 prostate 31.9% | SK-MEL-5 melanoma 44.7% | UACC-62 melanoma 41.6% | SK-MEL-28 melanoma 49.8%
active: SF-539 CNS -50.4% | HT29 colon -2.37% | U251 CNS -15.7% | LOX IMVI melanoma -46.1%

Cc1ccc(/C=C/C(=O)c2ccc(NC(=O)CSc3nnc(-c4c[nH]c5ccccc45)n3-c3ccccc3)cc2)cc1
inactive: DU-145 prostate 93% | K-562 leukemia 64.1% | MALME-3M melanoma 93.9% | MDA-MB-231 breast 83.7% | SF-268 CNS 82.2% | SF-295 CNS 92.4% | UACC-257 melanoma 111% | M14 melanoma 82.1% | HCT-15 colon 79.5% | HT29 colon 100% | SNB-75 CNS 91.5% | SNB-19 CNS 87.9% | U251 CNS 78.5% | PC-3 prostate 71.8% | SK-MEL-5 melanoma 94% | UACC-62 melanoma 75.8% | LOX IMVI melanoma 78.4% | SK-MEL-28 melanoma 99.1%
active: SF-539 CNS 7.12%

NS(=O)(=O)c1ccc(NC(=O)CSc2ccc(-c3ccccc3)nn2)c(Br)c1
inactive: DU-145 prostate 75.9% | K-562 leukemia 96% | MALME-3M melanoma 72.8% | MDA-MB-231 breast 47.7% | SF-268 CNS 20.8% | SF-295 CNS 69.9% | SF-539 CNS 48.5% | UACC-257 melanoma 100% | M14 melanoma 99.1% | HCT-15 colon 86.7% | HT29 colon 99.2% | SNB-75 CNS 14.2% | SNB-19 CNS 42.9% | U251 CNS 17.8% | PC-3 prostate 51.9% | SK-MEL-5 melanoma 85.7% | UACC-62 melanoma 59.2% | SK-MEL-28 melanoma 94.7%

COc1ccc(CN2[C@H](C(=O)NCc3ccc(C(=O)NO)cc3)Cc3c([nH]c4ccccc34)[C@H]2C2CC2)cc1
inactive: DU-145 prostate 57% | K-562 leukemia 26.2% | MALME-3M melanoma 30.4% | MDA-MB-231 breast 54.5% | SF-268 CNS 64.9% | SF-295 CNS 45.5% | SF-539 CNS 41.6% | UACC-257 melanoma 43.4% | M14 melanoma 49.6% | HCT-15 colon 44.4% | HT29 colon 39.7% | SNB-75 CNS 74.5% | SNB-19 CNS 63.4% | U251 CNS 47.9% | PC-3 prostate 54.6% | SK-MEL-5 melanoma 67.3% | UACC-62 melanoma 20.9% | LOX IMVI melanoma 35.1% | SK-MEL-28 melanoma 43.7%

COc1cnc2c(c1)C(=O)c1c-2n(CCCNC(C)C)c(=O)c2cc(OC)c(OC)cc12
active: K-562 leukemia 5.04% | SF-539 CNS -63%
inactive: DU-145 prostate 16.4% | MALME-3M melanoma 88.7% | MDA-MB-231 breast 23.1% | SF-268 CNS 41.8% | SF-295 CNS 13.3% | UACC-257 melanoma 90.1% | M14 melanoma 45.3% | HCT-15 colon 34.6% | HT29 colon 10.5% | SNB-75 CNS 70.7% | SNB-19 CNS 25.2% | U251 CNS 30.4% | PC-3 prostate 48.7% | SK-MEL-5 melanoma 47.7% | UACC-62 melanoma 18.7% | SK-MEL-28 melanoma 94%

CC1(c2ccccc2)NC(=O)N(CC(=O)Nc2ccc(C(=O)/C=C/c3ccc(Br)cc3)cc2)C1=O (stereo unspecified)
inactive: DU-145 prostate 59.8% | K-562 leukemia 14.5% | MALME-3M melanoma 72.9% | MDA-MB-231 breast 54.3% | SF-268 CNS 30.9% | SF-295 CNS 37% | SF-539 CNS 39.9% | UACC-257 melanoma 48.4% | M14 melanoma 23.3% | HCT-15 colon 19% | SNB-75 CNS 41.6% | SNB-19 CNS 56.7% | U251 CNS 15.1% | PC-3 prostate 20.1% | SK-MEL-5 melanoma 27.5% | UACC-62 melanoma 27.2% | SK-MEL-28 melanoma 48.9%
active: HT29 colon 3.41% | LOX IMVI melanoma -49.1%

COc1ccc(-c2c(N)c(=O)n(C)c3ccccc23)cc1
inactive: DU-145 prostate 83.2% | K-562 leukemia 46.8% | MALME-3M melanoma 70.6% | MDA-MB-231 breast 49.5% | SF-268 CNS 66% | SF-295 CNS 75.2% | SF-539 CNS 80.6% | UACC-257 melanoma 92.9% | M14 melanoma 70.6% | HCT-15 colon 49.7% | HT29 colon 59.9% | SNB-75 CNS 75.4% | SNB-19 CNS 62.1% | U251 CNS 47.8% | PC-3 prostate 46.9% | SK-MEL-5 melanoma 57.7% | UACC-62 melanoma 38.1% | LOX IMVI melanoma 45.9% | SK-MEL-28 melanoma 86.5%

COc1ccc(C(=O)CSc2nnc(-c3c[nH]c4ccccc34)n2-c2ccccc2)cc1
inactive: DU-145 prostate 68.9% | K-562 leukemia 58.2% | MDA-MB-231 breast 32.5% | SF-268 CNS 41% | SF-295 CNS 36.2% | SF-539 CNS 28.5% | UACC-257 melanoma 59.5% | M14 melanoma 75.7% | HCT-15 colon 73.3% | HT29 colon 83.1% | SNB-75 CNS 15% | SNB-19 CNS 29.8% | U251 CNS 34.4% | PC-3 prostate 50.3% | SK-MEL-5 melanoma 81.3% | UACC-62 melanoma 25.8% | LOX IMVI melanoma 43.5% | SK-MEL-28 melanoma 49.7%
active: MALME-3M melanoma -16.2%

O=C(CSc1nnc(-c2ccc3nc(-c4ccc(Cl)cc4)[nH]c3c2)o1)Nc1ccc(Cl)cc1
inactive: SNB-75 CNS 58%
active: DU-145 prostate 2.3% | K-562 leukemia 5.7% | MALME-3M melanoma -78.6% | MDA-MB-231 breast -87.1% | SF-268 CNS -6.48% | SF-295 CNS -99.4% | SF-539 CNS -100% | UACC-257 melanoma -32.6% | M14 melanoma -50.6% | HCT-15 colon -84% | HT29 colon -35.4% | SNB-19 CNS -49.4% | U251 CNS -57.7% | PC-3 prostate -7.65% | SK-MEL-5 melanoma -68.9% | UACC-62 melanoma -87.1% | LOX IMVI melanoma -99.2% | SK-MEL-28 melanoma -76.9%

O=C(CNc1nc(-c2ccccc2)cs1)Nc1ccc(Br)cc1
active: DU-145 prostate -92.3% | K-562 leukemia 6.7% | MALME-3M melanoma -82.4% | MDA-MB-231 breast -92.5% | SF-268 CNS -12.5% | SF-295 CNS -97.5% | SF-539 CNS -98.3% | UACC-257 melanoma -73.8% | M14 melanoma -86.5% | HCT-15 colon -89.4% | HT29 colon -55.8% | SNB-75 CNS -3.24% | SNB-19 CNS -99.4% | U251 CNS -89.8% | PC-3 prostate -27.8% | SK-MEL-5 melanoma -99.8% | UACC-62 melanoma -84.1% | LOX IMVI melanoma -98.7% | SK-MEL-28 melanoma -96.3%

[2H]C([2H])([2H])Oc1ccc2ncc(C#Cc3cncc(C(=O)Nc4ccc(CN5CCN(C)CC5)c(C(F)(F)F)c4)c3)n2n1
active: DU-145 prostate -98.8% | K-562 leukemia 1.31% | MALME-3M melanoma -81.1% | MDA-MB-231 breast -90.5% | SF-268 CNS -42.8% | SF-295 CNS -77% | SF-539 CNS -90.2% | UACC-257 melanoma -65.9% | M14 melanoma -61.9% | HCT-15 colon -87.7% | HT29 colon -52.8% | SNB-75 CNS -66.4% | SNB-19 CNS -57.9% | U251 CNS -31.4% | PC-3 prostate -61.6% | SK-MEL-5 melanoma -96.1% | UACC-62 melanoma -77.5% | LOX IMVI melanoma -68.4% | SK-MEL-28 melanoma -83.8%

Cc1noc2c(Cc3ccccc3)nn(CC(=O)N/N=C/c3ccc(F)cc3)c(=O)c12
active: MALME-3M melanoma -1.4% | SNB-75 CNS 9.02%
inactive: DU-145 prostate 65.2% | K-562 leukemia 96.7% | MDA-MB-231 breast 44.3% | SF-268 CNS 62.6% | SF-295 CNS 25.9% | SF-539 CNS 66.9% | UACC-257 melanoma 67.4% | M14 melanoma 66.1% | HCT-15 colon 94.1% | HT29 colon 94.8% | SNB-19 CNS 32.4% | U251 CNS 42.8% | PC-3 prostate 65.6% | SK-MEL-5 melanoma 76% | UACC-62 melanoma 94% | LOX IMVI melanoma 36.3% | SK-MEL-28 melanoma 90.4%

COc1ccc2cc([C@H](C)C(=O)NCc3ccccc3)ccc2c1
inactive: DU-145 prostate 29.4% | K-562 leukemia 20.1% | MALME-3M melanoma 55.2% | MDA-MB-231 breast 38.4% | SF-268 CNS 60.2% | SF-295 CNS 12.8% | UACC-257 melanoma 64.7% | M14 melanoma 38.2% | HCT-15 colon 29.1% | SNB-19 CNS 31.7% | U251 CNS 25% | PC-3 prostate 49.5% | SK-MEL-5 melanoma 18.7% | UACC-62 melanoma 22.1% | SK-MEL-28 melanoma 64.4%
active: SF-539 CNS 2.48% | HT29 colon 5.25% | SNB-75 CNS 6.97%
